Assay [1] is described as follows: Tanguay_ZF_120hpf_EYE_legacy: (Legacy) Oregon State University Tanguay Lab 120 Hour Post-fertilization zebrafish Assay for Eye Malformation (AID 2283636).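 Note: binary presence or absence of eye malformation scored by brightfield in 120 hpf larvae.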 Summed up:
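5D wild-type embryos, pronase-dechorionated at 4 hpf; static exposure 6–120 hpf, 28C, dark; DMSO 0.64% final; 5uM trimethyltin chloride positive control. Binary eye-defect scoring at 120 hpf; dead embryos not scored.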

The nature of assay [2]: Tanguay_ZF_120hpf_SNOU_legacy: (Legacy) Oregon State University Tanguay Lab 120 Hour Post-fertilization zebrafish Assay for Snout Malformation (AID 2283637). In a few lines:
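Binary brightfield scoring of snout malformation at 120 hpf. Dechorionated 5D wild-type embryos, one per well, static exposure from 6 hpf at 28C, sealed and dark; final DMSO 0.64% (vol/vol), DMSO as baseline; 5uM trimethyltin chloride positive control.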

A short description of assay [3]: Tanguay_ZF_120hpf_JAW_legacy: (Legacy) Oregon State University Tanguay Lab 120 Hour Post-fertilization zebrafish Assay for Jaw Malformation (AID 2283638). In a few lines:
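Dechorionated Tropical 5D wild-type zebrafish embryos, one per well, exposed statically from 6 hpf to 120 hpf at 28C in 0.64% DMSO. Jaw malformation was scored by brightfield microscopy as present or absent. It was not scored in dead embryos.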

Assay [4] is described as follows: Tanguay_ZF_120hpf_SOMI_legacy: (Legacy) Oregon State University Tanguay Lab 120 Hour Post-fertilization zebrafish Assay for Somite Malformation (AID 2283647). In a few lines:
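Dechorionated Tropical 5D wild-type zebrafish embryos, one per well from 6 hpf, statically exposed at 28C to 120 hpf in 0.64% DMSO; somite malformation scored present/absent by brightfield; trimethyltin 5 uM positive control; dead embryos not scored.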

A short description of assay [5]: Tanguay_ZF_120hpf_PFIN_legacy: (Legacy) Oregon State University Tanguay Lab 120 Hour Post-fertilization zebrafish Assay for Pectoral Fin Malformation (AID 2283648).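 Note: each larva judged yes or no for fin defect by brightfield with dead larvae skipped.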 Summed up: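 Binary pectoral fin malformation call at 120 hpf by brightfield microscopy; 5D wild-type zebrafish, chorion removed at 4 hpf, one embryo per well from 6 hpf, static exposure at 28C; DMSO (0.64% final) as baseline.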

Assay [6] is described as follows: Tanguay_ZF_120hpf_CFIN_legacy: (Legacy) Oregon State University Tanguay Lab 120 Hour Post-fertilization zebrafish Assay for Caudal Fin Malformation (AID 2283649). In a few lines:
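Dechorionated Tropical 5D wild-type embryos, one per well from 6 hpf, static exposure to 120 hpf at 28C in 0.64% DMSO. Caudal fin malformation scored by brightfield as present/absent; not scored in dead embryos.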

Assay [7] can be described thus: Tanguay_ZF_120hpf_PIG_legacy: (Legacy) Oregon State University Tanguay Lab 120 Hour Post-fertilization zebrafish Assay for Pigmentation Malformation (AID 2283650). Summed up:
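Brightfield scoring of pigmentation malformation at 120 hpf, recorded as binary present/absent per larva. Exposure: dechorionated 5D wild-type embryos, one per well, static from 6 hpf at 28C, final DMSO 0.64% (vol/vol). Dead embryos not scored.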

The nature of assay [8]: Tanguay_ZF_120hpf_CIRC_legacy: (Legacy) Oregon State University Tanguay Lab 120 Hour Post-fertilization zebrafish Assay for Circulatory Malformation (AID 2283651). Summed up: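 Embryos are dechorionated at 4 hpf, plated one per well at 6 hpf, then held under static exposure at 28C until 120 hpf. Malformations are recorded as binary calls; mortality excludes other endpoints.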

Assay [9] is described as follows: Tanguay_ZF_120hpf_SWIM_legacy: (Legacy) Oregon State University Tanguay Lab 120 Hour Post-fertilization zebrafish Assay for Swim Bladder Malformation (AID 2283654).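 Note: swim bladder malformation in each larva scored yes or no under brightfield.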 Summed up: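 Tropical 5D embryos dechorionated at 4 hpf; 1 embryo/well from 6 hpf; static, sealed, dark exposure at 28C until 120 hpf; final DMSO 0.64%; 5uM trimethyltin chloride positive control; swim bladder defect recorded yes/no; dead embryos not scored.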

Assay [10] in a line: Tanguay_ZF_120hpf_TRUN_legacy: (Legacy) Oregon State University Tanguay Lab 120 Hour Post-fertilization zebrafish Assay for Truncated Body (AID 2283655). In a few lines: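 Dechorionated Tropical 5D wild-type embryos placed singly from 6 hpf and statically exposed to 120 hpf at 28C, final DMSO 0.64%. Truncated body scored as present/absent by brightfield; not scored in dead embryos.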

Assay [11] is described as follows: Tanguay_ZF_120hpf_NC_legacy: (Legacy) Oregon State University Tanguay Lab 120 Hour Post-fertilization zebrafish Assay for Notochord and Tail Malformation (AID 2283656). In a few lines:
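Binary scoring of notochord distortion by brightfield microscopy; embryos dying were not scored. Wild-type Tropical 5D embryos, chorion removed, exposed singly and statically from 6 to 120 hpf, 28C, sealed, 0.64% DMSO.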

Assay [12] concerns Thyroperoxidase (TPO), gene 54314. Description: CCTE_Simmons_AUR_rTPO: CCTE's Amplex UltraRed Assay for Thyroperoxidase (TPO) Inhibition, Simmons Lab (AID 2283662).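 Note: potency for loss of signal meaning inhibition of peroxidase activity.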 Summed up:
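Rat thyroid microsomal TPO + 25 uM AUR in 200 mM K phosphate; cpd 5 nM–87.5 uM [final], 8 conc, 0.5% DMSO; 300 uM H2O2 starts rxn; 37C dark 30 min; endpoint FI 544/590 nm; n=3.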

Assay [13] in a line: CCTE_Simmons_CellTiterGLO_HEK293T: Viability Assessment in CCTE's Assays for Thyroperoxidase (TPO) Inhibition, Simmons Lab (AID 2283665). In a few lines:
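Cells were seeded overnight, then exposed to an eight-point series up to 87.5 uM final for 24 hours. CellTiter-Glo reagent was added and luminescence read after 20 min, giving ATP-based viability versus DMSO.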
On the technique in general: Cellular ATP, detected with luciferase, serves as a proxy for viable cell number.

Assay [14] is described as follows: Tanguay_ZF_120hpf_BRAI_legacy: (Legacy) Oregon State University Tanguay Lab 120 Hour Post-fertilization zebrafish Assay for Brain Malformation (AID 2283641). Summed up: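 Tropical 5D wild-type zebrafish embryos exposed statically until 120 hpf at 28C, 0.64% DMSO final, sealed and dark. Brain malformation scored present/absent by brightfield at 120 hpf; dead embryos excluded. Trimethyltin chloride 5uM positive control.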

Assay [15] in a line: Tanguay_ZF_120hpf_TR_legacy: (Legacy) Oregon State University Tanguay Lab 120 Hour Post-fertilization zebrafish Assay for Touch Response (AID 2283667). In a few lines: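 Binary touch-response call at 120 hpf, analysed as gain of signal versus DMSO baseline. Wild-type 5D larvae, static exposure at 28C, 0.64% DMSO final; 5uM trimethyltin chloride as positive control.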
The nature of assay [16]: Tanguay_ZF_120hpf_OTIC_legacy: (Legacy) Oregon State University Tanguay Lab 120 Hour Post-fertilization zebrafish Assay for Otic Vesicle Malformation (AID 2283639). In a few lines: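 Statically exposed wild-type 5D zebrafish embryos, kept sealed and dark at 28C through 120 hours post fertilization, were examined by brightfield microscopy for otic vesicle defects. Responses were recorded as present or absent and analysed relative to DMSO.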

Assay [17] is described as follows: Tanguay_ZF_120hpf_PE_legacy: (Legacy) Oregon State University Tanguay Lab 120 Hour Post-fertilization zebrafish Assay for Pericardial Edema (AID 2283640). Summed up: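 Tropical 5D wild-type zebrafish embryos were statically exposed until 120 hpf at 28C, with 0.64% DMSO final. Pericardial edema was scored by brightfield as present or absent; endpoints were not scored in dead embryos.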

Read-out in assay [18]: solute carrier (SLC10A1), SLC10A1 (gene 6554)
Description: LTEA_HepaRG_SLC10A1: Life Technologies and Expression Analysis (LTEA) Assay for solute carrier (SLC10A1) using HepaRG (AID 2283657; active = hit-call score of the fitted dose curve at least 0.9, where 1 is the maximum; inactive = score below 0.9). The following applies: mRNA level, 48 h; actives raise or lower the signal. Summed up:
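HepaRG, 48 h exposure, 8-pt half-log curve from 100 uM in 0.5% DMSO, duplicates. Read-out: TaqMan qRT-PCR of SLC10A1 mRNA, normalized to three housekeeping genes. Gain/loss fit vs DMSO baseline.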

Read-out in assay [19]: matrix metalloproteinase-1 (MMP1), MMP1 (gene 4312)
Description: LTEA_HepaRG_MMP1: Life Technologies and Expression Analysis (LTEA) Assay for matrix metalloproteinase-1 (MMP1) using HepaRG (AID 2283658; active = hit-call score of the fitted dose curve at least 0.9, where 1 is the maximum; inactive = score below 0.9). As to conditions: mRNA level, 48 h; actives raise or lower the signal. Summed up: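 Differentiated human HepaRG cells, 48 h post-plating in serum-free induction medium, were exposed 48 h to eight half-log concentrations topping at 100 uM in 0.5% DMSO, duplicate. MMP1 mRNA measured by Fluidigm TaqMan qRT-PCR, normalized to ACTB, GAPDH, POLR2A; bidirectional fits versus DMSO.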

This note sets out measurements from PubChem BioAssay (EPA / NIEHS).

Results filed as inconclusive are left out. Activity calls are given as the source filed them. Rule for the calls, unless noted: active = hit-call score of the fitted dose curve at least 0.9, where 1 is the maximum; inconclusive = response in the unintended direction; inactive = score below 0.9.

Usually AC50 stands for the concentration giving half of the maximal activity seen.

Take `CN(C)[C@@H]1C(=O)C(C(N)=O)=C(O)[C@@]2(O)C(=O)C3=C(O)c4c(O)cccc4[C@@](C)(O)[C@H]3C[C@@H]12`: the result in assay [1], in assay [2], in [3], in [4], in [5] and in assay [6] was inactive. For the same molecule, the result in [7], in [8], in assay [9], in assay [10], in [11] and in assay [13] was inactive. The AC50 in [12] was 10.7 µM (active).
For the molecule `c1ccc2c(c1)-c1cccc3cccc-2c13`, the call in assay [14], in [5], in assay [6], in assay [7], in assay [10] and in assay [11] was inactive. In addition, the molecule was classed as inactive in assay [15].
For the molecule `Clc1ccc(C(c2ccc(Cl)cc2)C(Cl)(Cl)Cl)cc1`, the molecule was classed as inactive in [2], in assay [3], in [16], in assay [4], in [5] and in assay [6]. The molecule was called inactive in assay [7], in [9], in assay [10] and in assay [11].
In the case of `CCN(CC)CCO`, the molecule was called inactive in assay [1], in [16], in assay [17], in assay [4], in [5] and in [6]. The result in assay [7], in [9], in assay [10], in [11], in assay [18] and in [19] was inactive. In addition, in assay [15], the outcome was inactive.
